Laboratory results reported in PubChem BioAssay AID2113 (National Center for Advancing Translational Sciences (NCATS), 2009).
Results filed as inconclusive are left out. A number with no mark means an inactive call. Active and inactive are the calls of the source. Calls follow the shape of the dose curve; as a rule, active = well fitted curve in either direction with a large enough effect; inconclusive = small, poorly fitted or top-dose-only effect; inactive = no such curve, though single readings can be large or run the other way.
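For Potency in this document: fluorescence of 4-methylumbelliferone released from a fluorogenic glucopyranoside substrate at pH 5.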
For activity change, both directions in this document: 0% is about no effect.
Potency is read from the fitted curve at half-maximal effect.

Each compound was assayed against Lysosomal alpha-glucosidase (Homo sapiens) (UniProt P10253) (assay: Confirmation of Inhibitors and Activators of Human alpha-Glucosidase From Spleen Homogenate). Conditions: alpha-glucosidase enzyme activity; series mostly up to 60.5 µM; activity change, both directions: at the top concentration.
Outline: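 Fluorogenic assay using human spleen homogenate (1 ug) as enzyme source with 1 mM 4-methylumbelliferyl-alpha-D-glucopyranoside, pH 5.0 citrate buffer, 40 min at 37 C. 4-MU read (Ex 365/Em 440) after NaOH/glycine stop; AC50 from Hill fits.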
With `CCCCn1c(CN2CCN(c3cccc(Cl)c3)CC2)nc2c1c(=O)n(C)c(=O)n2C` the “activity change, both directions” value was -2.65% [at 31.5 µM]. With `CCCN1CNc2c(c(=O)[nH]c(=S)n2CCc2cccc(Cl)c2)C1` the Potency was 12.6 µM (active). For `Cc1[nH]n(C(N)=S)c(=O)c1N=Nc1ccc2ccccc2c1`, the “activity change, both directions” value was 1.19%. With `CC(=O)Nc1cccc2c1C(=O)NC2=O` the “activity change, both directions” value was -1.43% [at 31.5 µM]. With `O=C(O)C[C@@H]1C(=O)O[C@@H]2C(COC(=O)c3cc(O)c(O)c(O)c3)O[C@@H](OC(=O)c3cc(O)c(O)c(O)c3)[C@@H](OC(=O)c3cc(O)c(O)c4c3[C@H]1[C@H](O)C(=O)O4)[C@H]2OC(=O)c1cc(O)c(O)c(O)c1` (stereo not given in full) the “activity change, both directions” value was 15.7% [at 31.5 µM]. In the case of `Cc1cccc(S(=O)(=O)c2c(N)n(-c3ccccc3)c3nc4ccccc4nc23)c1`, the “activity change, both directions” value is reported as 12.7% [at 31.5 µM]. In the case of `COC(=O)c1cccc(S(=O)(=O)N2CCOCC2)c1`, the “activity change, both directions” value is reported as -0.712%. In the case of `C[C@@H](NC(=O)c1nc[nH]c1C(=O)N[C@@H](Cc1ccccc1)C(=O)OC(C)(C)C)c1ccccc1`, the “activity change, both directions” value is reported as -2.65%. In the case of `O=c1oc2ccccc2cc1-c1nc2c(s1)CCc1ccccc1-2`, the “activity change, both directions” value is reported as 5.25%. `COc1ccc(/C=c2\s/c(=C/C(=O)c3ccc(C)cc3)[nH]c2=O)cc1OC` was tested, and the “activity change, both directions” value was -4.47% [at 31.5 µM]. With `O=c1[nH]cc(CCc2ccccc2)c2ncncc12` the “activity change, both directions” value was -8.37%. With `COC(=O)c1ccc(CSc2cc(C)c3cccc(C)c3n2)o1` the “activity change, both directions” value was 4.59% [at 31.5 µM]. With `CN(C)C=Nc1nc2ccccc2nc1N1CCCC1` the “activity change, both directions” value was 7.05% [at 31.5 µM]. With `O=c1[nH]c2ccccc2nc1/C=C/c1ccc2c(c1)OCO2` the “activity change, both directions” value was 3.87%. For `CCCN1CNc2c(c(=O)[nH]c(=S)n2CCc2cc(OC)cc(OC)c2)C1`, the Potency was 11.2 µM (active). For `C(=C/c1ccc2ccccc2n1)/c1ccc2c(c1)OCO2`, the “activity change, both directions” value was 9.52%. `N#Cc1ccc(N2CCN(S(=O)(=O)c3ccc4c(c3)CC(=O)N4)CC2)cc1` was tested, and the Potency was 1.16 µM [inhibitor] (active). In the case of `C=CCSc1nc(-c2ccc3c(c2)OCO3)cc(C(F)(F)F)c1C#N`, the “activity change, both directions” value is reported as 40.6%. In the case of `COc1ccc(CCn2c3c(c(=O)[nH]c2=S)CN(C)CN3)cc1OC`, the Potency is reported as 31.6 µM (active). In the case of `CC1(CCc2ccc3c(c2)OCO3)NC(=O)c2ccccc2N1` (stereo not given), the “activity change, both directions” value is reported as 4.52% [at 31.5 µM]. For `Cc1ccccc1-n1c(N)cc(=O)[nH]c1=S`, the “activity change, both directions” value was 0.384% [at 31.5 µM]. `Cc1c(Nc2c3ccccc3nc3ccccc23)c(=O)n(-c2ccccc2)n1C` was tested, and the “activity change, both directions” value was -0.437% [at 31.5 µM]. `COc1cccc2cc(-c3nc(-c4ccccc4)c(C)s3)c(=O)oc12` was tested, and the “activity change, both directions” value was -10.2%. `C=CCCCCCCCCCCCc1ccco1` was tested, and the “activity change, both directions” value was -13.3% [at 286 µM]. In the case of `CC1CC(C)CN(CC(=O)N2c3ccccc3CCc3ccccc32)C1` (stereo not given), the “activity change, both directions” value is reported as -1.9%. For `O=c1cc(-c2ccccc2)[nH]c2[nH]n(-c3ccccc3)c(=O)c12`, the “activity change, both directions” value was 3.33%. `N#Cc1c(-c2cccs2)cc(-c2cccnc2)nc1N` was tested, and the “activity change, both directions” value was 27.4% [at 31.5 µM]. With `Cc1ccc(S(=O)(=O)N2CCN(C(=O)CSc3nc4ccccc4c(=O)[nH]3)CC2)c(C)c1` the “activity change, both directions” value was -28.9%. `Cc1cnc(C(=O)Nc2cc(S(=O)(=O)N3CCOCC3)ccc2N2CCN(C)CC2)cn1` was tested, and the “activity change, both directions” value was -28%. With `NN=C1c2cc(S(=O)(=O)NCCO)ccc2-c2ccc(S(=O)(=O)NCCO)cc21` the “activity change, both directions” value was 0.552%. `Cc1ccc2c(c1)c1ncnc(N3CCC4(CC3)OCCO4)c1n2C` was tested, and the “activity change, both directions” value was 8.53% [at 31.5 µM]. With `CC(=O)c1ccc(N2CCN(S(=O)(=O)c3ccc4c(c3)CC(C)N4C(C)=O)CC2)cc1` (stereo not given) the “activity change, both directions” value was -2.72%. With `O=C(CSc1ncc(C(F)(F)F)cc1Cl)N1CCN(S(=O)(=O)c2ccccc2)CC1` the “activity change, both directions” value was -25.3%. In the case of `CCCN1CNc2c(c(=O)[nH]c(=S)n2CCc2cccc(Cl)c2Cl)C1`, the Potency is reported as 25.1 µM (active). For `O=S(=O)(c1ccccc1)N1CCN(S(=O)(=O)c2ccccc2)CC1`, the “activity change, both directions” value was 4.23%.
